Hits are enriched below; roughly 5.7% of the tested compounds scored in any of these assays.
HP1b chromo inh: HTS for Inhibitors of HP1-beta Chromodomain Interactions with Methylated Histone Tails | AlphaScreen HP1-beta / biotin-H3K9me3 peptide binding | Potency, µM (series often up to 114 µM), usual class: inhibitors | actives 0.56% (n = 390,000); note: nearly all actives have a fitted effect of over 70% in size
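AlphaScreen: HP1-beta (50 nM) preformed 30 min with biotin-H3(1-18)K9me3 peptide (50 nM) in PBS pH 7.4, 0.01% Tween-20. Compound added for 30 min at RT, then streptavidin donor/nickel chelate acceptor beads (10 ug/mL) for 30 min.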
JMJD2A Tudor: qHTS Assay for Inhibitors of JMJD2A-Tudor Domain; Lysine-specific demethylase 4A (Homo sapiens), O75164; AlphaScreen JMJD2A-Tudor / H3K4me3 peptide binding; AID 504339, 2011; Potency, µM (highest dose often 114 µM), hits mostly inhibitors; actives 4.4% (n = 390,000); note: nearly all actives have a fitted effect of over 50% in size
JMJD2E inh: qHTS Assay for Inhibitors of Human Jumonji Domain Containing 2E (JMJD2E); Potency, µM (doses to about 57.1 µM), actives largely listed as inhibitors; actives 1.6% (n = 230,000); AID 2147, 2009; Lysine-specific demethylase 4E (Homo sapiens), B2RXH2; JMJD2E catalytic domain, FDH-coupled NADH fluorescence (FDH is formaldehyde dehydrogenase); active = well fitted inhibition curve with a large enough effect, not every such curve was filed as active; inconclusive = small, poorly fitted or top-dose-only effect, or another doubt; inactive = no such curve, though single readings can be large or run the other way; note: nearly all actives have a fitted effect of over 50% in size
Target sequence (B2RXH2 1-337 limits assumed): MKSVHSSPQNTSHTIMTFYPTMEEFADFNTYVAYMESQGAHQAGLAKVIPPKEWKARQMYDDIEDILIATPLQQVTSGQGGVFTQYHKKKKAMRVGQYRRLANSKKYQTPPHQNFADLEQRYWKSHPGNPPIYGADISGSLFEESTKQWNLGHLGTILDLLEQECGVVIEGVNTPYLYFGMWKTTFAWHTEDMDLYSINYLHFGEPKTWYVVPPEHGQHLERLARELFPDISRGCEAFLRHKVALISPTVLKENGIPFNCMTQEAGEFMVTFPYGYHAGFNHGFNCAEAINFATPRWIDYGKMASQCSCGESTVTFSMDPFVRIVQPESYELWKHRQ
PI5P4K alpha inh: qHTS for Inhibitors of phosphatidylinositol 5-phosphate 4-kinase (PI5P4K) | Phosphatidylinositol 5-phosphate 4-kinase type-2 alpha (Homo sapiens), P48426 | PI5P4Kalpha enzyme, ADP-Glo luminescence, 60 min; active compounds read low | max response, % | actives 1.2% (n = 330,000); active = max response of -50% or lower; inconclusive = between -30% and -50%; inactive = -30% or higher; note: value at the top dose of about 77 µM
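Compounds were pin-transferred onto PI5P4Kalpha and substrate in HEPES pH 7.4 buffer with EGTA, CHAPS and 5% DMSO. ATP (5 microM final) started the reaction, which ran 60 minutes at room temperature before ADP-Glo detection.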
L3MBTL1 block: qHTS Assay for the Inhibitors of L3MBTL1. AlphaScreen L3MBTL1–H3K9me1 peptide binding. Potency, µM (series often up to 57.1 µM), usual class: inhibitors. actives 0.66% (n = 230,000); note: nearly all actives have a fitted effect of over 60% in size
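Displacement of a biotinylated histone H3(1-15) peptide monomethylated at Lys9 (75 nM) from L3MBTL1 (50 nM) was measured by AlphaScreen after a 30 min room-temperature compound incubation; cefsulodin titration served as intraplate control.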
BAZ2B inh: qHTS Assay for Inhibitors of BAZ2B; actives 4.4% (n = 360,000); AlphaScreen BAZ2B-H3K14Ac peptide displacement; Bromodomain adjacent to zinc finger domain protein 2B (Homo sapiens), Q9UIF8; Potency, µM (titrated, usually from 114 µM), actives largely listed as inhibitors; note: nearly all actives have a fitted effect of over 60% in size
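Compounds, titrated to a top concentration of 110 uM, were incubated 30 min at room temperature with preformed BAZ2B/acetyl-K14 H3 peptide complex (50 nM each). Proximity signal was measured by AlphaScreen after 20 min with beads.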
Hits are given with their value; 0 = inactive; ? = inconclusive; - = no result given. Unless noted, calls come from the whole dose curve; as a rule, active = well fitted inhibition curve with a large enough effect; inconclusive = small, poorly fitted or top-dose-only effect; inactive = no such curve, though single readings can be large or run the other way.

SMILES	HP1b chromo inh	JMJD2A Tudor	JMJD2E inh	PI5P4K alpha inh	L3MBTL1 block	BAZ2B inh
O=C(/C=C/c1ccco1)N1CCN(S(=O)(=O)c2ccccc2)CC1	50.1µM	56.2µM	-	?	?	-
Cc1ccc(NC(=O)C2CCCN(S(=O)(=O)c3ccc4[nH]c(=O)ccc4c3)C2)cc1Cl (configuration not stated)	0	0	-	-	-	0
C/C(=N\NC(N)=S)C1(C)CCCCC1	0	35µM	0	0	0	0
O=[N+]([O-])c1ccc(CN2CCN(Cc3c[nH]c4ccccc34)CC2)cc1	?	7.9µM	?	0	0	22µM
CCOC(=O)C1CCN(C(c2ccc(SC)cc2)c2c(O)cc(C)n(Cc3ccco3)c2=O)CC1 (configuration not stated)	0	56µM	-	-	-	0
S=c1nn[nH]c2ccccc12	0	11.2µM	-	0	-	-
COc1cccc(/C=C/C(=O)OCC(=O)Nc2cccc(S(=O)(=O)N(C)C)c2)c1	0	0	?	0	-	0
O=C(Nc1nnc(-c2ccc(Cl)cc2)o1)c1ccc(N2C(=O)CCC2=O)cc1	0	0	0	0	0	0
COc1ccccc1Nc1c2c(nc3ccc(N)cc13)CCCC2	0	40µM	0	0	-	35µM
Cc1ccc(N(CC(=O)NC2CCCCC2)C(=O)CNC(=O)c2ccco2)cc1C	0	0	-	0	-	0
COC(=O)C1=C(C)[C@@H](O)[C@@H](C)[C@](C)(c2cc(OC)c(C)c(OC)c2COc2ccccc2)O1	-	-	0	-	-	-
CCc1nnc(NC(=O)CC(=O)Nc2ccccc2C(=O)O)s1	0	?	?	-	0	0
C#CCSC1=C(C#N)C(c2cccs2)C(C(=O)OCC)=C(C)N1 (configuration not stated)	0	0	?	-	-	0
CCCN1C(=O)C2(c3ccccc31)c1c(oc3ccc(F)cc3c1=O)C(=O)N2CCCOC(C)C (configuration not stated)	0	0	-	-	-	0
CN1C(=O)S/C(=C/c2cccn2-c2cccc(C(=O)O)c2)C1=O	0	0	0	0	?	?
FC(F)(F)c1ccccc1-n1c(-c2ccco2)n[nH]c1=S	0	0	-	0	0	0
CCN=c1scc(-c2cccs2)n1/N=C/c1cc(OC)ccc1O	14µM	40µM	0	0	0	13µM
COc1cccc(CNC(=O)CCn2c(=O)c3cccn3c3cccnc32)c1OC	0	0	-	-	-	0
COc1ccccc1C1CCN(C(=O)c2ccc(Cl)cc2)CC1	0	0	-	0	-	0
Cn1c(SCC(=O)c2ccccc2)nnc1-c1cnccn1	?	25µM	0	-	0	?
S=c1nc(-c2ccc(Cl)cc2)[nH][nH]1	?	?	?	?	-	0
COc1ccc(C(=O)NN2CC(O)=C(c3nc4ccccc4n3C)C2=N)cc1OC	0	4.5µM	0	0	0	0
CC(C)(C)c1cc(C(=O)O)n[nH]1	0	50µM	0	-	-	?
CCN(CC)S(=O)(=O)c1ccc(N2CCOCC2)c(NC(=O)CNCCc2ccccc2)c1	0	39.8µM	?	0	0	50.1µM
O=C(CN1CC(=O)Oc2ccccc21)OCC(=O)c1ccc(Br)cc1	0	20µM	-	0	-	-
CC1=C2C(=COC(C)C2C)C(=O)C(C(=O)O)=C1O (configuration not stated)	-	-	0	-	-	-
Cc1cc(-c2n[nH]c(=S)n2/N=C/C=C/c2ccccc2)n[nH]1	?	10µM	0	0	0	?
COC/C=C/C1=CC2=CC(=O)C(C)(OC(=O)c3ccco3)C(=O)C2=CO1 (configuration not stated)	-	-	?	-	-	50µM

Screening data as filed in PubChem.
